# Laboratory results reported in PubChem BioAssay (NCI).
# Values joined by “and” are separate entries in the source; they are usually repeats but may differ in a detail not shown here. Identical values can stand only once. Compounds without any hit were thinned out: in the full panel of roughly 83,000, 20% have a hit.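 Cells were grown in 96-well plates and exposed to the test compound at a single concentration for 48 hours; results are reported as percent growth, with values below 10 considered active.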 Active and inactive are the calls of the source.
# Tested on: SK-OV-3 ovarian
# Assay: NCI-60 one-dose screen, 48 h (100 = growth as untreated, 0 = no growth, -100 = all killed)
# Conditions: 10 µM
# Description: Growth inhibition of the SK-OV-3 human tumor cell line is measured as a screen for anti-cancer activity. Cells are grown in 96 well plates and exposed to the test compound for 48 hours. Compounds are tested at a single concentration, which is 10^-5 M for most compounds. The reported endpoint is percent growth (GI% or GIPRCNT), where numbers from 0 - 100% represent growth inhibition, and numbers from -100% - 0 represent cell death. For example, a value of 40 represents 60% growth inhibition. A value of 0 means no net growth occurred over the course of the experiment. A value of -40 indicates 40% of cells at the beginning of the experiment died by the end of the experiment. A value of -100 means all cells are dead at the end of the experiment.
# NCI-60 Human Tumor Cell Lines Screen was performed using the standard one-dose NCI protocol, which is described in more detail at https://dtp.cancer.gov/discovery_development/nci-60/default.htm.
# Compounds with GIPRCNT values below 10 were considered active. Activity score was based on GIPRCNT using the following formula: […]
# Score is 0 for GIPRCNT values of 100 or above, 50 for GIPRCNT values of 0, and 100 for GIPRCNT values of -100.
row,Structure (SMILES),growth
1,O=C(Nc1c(Cl)cccc1Cl)Oc1cccc2cccnc12,65.4% (inactive)
2,O=C(O)c1c(Cl)c(Cl)c(Cl)c(Cl)c1-c1c2cc(I)c(=O)c(I)c-2oc2c(I)c(O)c(I)cc12,101% (inactive) and 92.4% (inactive) and 93.1% (inactive)

# Same assay, conditions: 10 µM unless noted
row,Structure (SMILES),growth
1,C=CCOc1ccc(N=NC(C#N)C#N)cc1,52.7% (inactive)
2,Oc1c(Br)cc(Cl)cc1C(c1cc(Cl)cc(Br)c1O)C(Cl)(Cl)Cl,32.5% (inactive)
3,C=C(Cl)C(=NC(C)(C)C)Nc1ccccc1C,105% (inactive)
4,Cc1ccc(C(=Nc2ccccc2)N=P(c2ccccc2)(c2ccccc2)c2ccccc2)cc1,-66.3% (active)
5,CCC(c1cccc(O)c1)C(CC)c1cccc(O)c1 (stereo not given),76.5% (inactive)
6,NC(=S)N/N=C\c1nccc2c(C(F)(F)C(F)(F)C(F)(F)F)cccc12,-21.8% (active)
7,Cc1ccnc2c1ccc1c(C)ccnc12,3.59% (active)
8,Oc1c(Cl)c2ccccc2c2ccccc12,111% (inactive)
9,Cc1ccnc(NC(c2ccccc2)c2ccc3cccnc3c2O)c1 (stereo not given),57.5% (inactive)
10,CN(C)CCOc1ccc2c(c1)C(=O)/C(=C\c1ncc([N+](=O)[O-])n1C)C2,-42.6% (active)
11,CC(C)(C)CC(C)(C)c1ccc(OCCSC(=N)N)cc1,89.6% (inactive)
12,O=C1C=CC(=O)N1C1c2ccccc2-c2ccccc21,96.5% (inactive)
13,Cc1cc(C(C)(CC(C)C)c2ccc(O)c(C)c2)ccc1O,97% (inactive)
14,Cc1cc(N)c2ccccc2[n+]1CCCCCCCCCC[n+]1c(C)cc(N)c2ccccc21,9.8% (active) and -29.2% (active)
15,N#CSCc1ccc(Cl)c(CSC#N)c1,90.1% (inactive)
16,COC(=O)c1nc(=S)[nH]c(C(=O)OC)c1C(=O)c1ccc2ccccc2c1,101% (inactive)
17,O=C1c2ccccc2C(=O)c2sc(Nc3ccc(Cl)cc3)nc21,100% (inactive)
18,CC(C)(C)c1ccc(O)c(C2CCCCC2)c1,109% (inactive)

row,Structure (SMILES),growth
1,O=C1N[C@H]2[C@H](CS[C@H]2CCCCC(=O)N(CCP(c2ccccc2)c2ccccc2)CCP(c2ccccc2)c2ccccc2)N1,111% (inactive)
2,CCCCCCCCCCCCCCCCCCOP(=O)([O-])OC1CC[N+](C)(C)CC1,35.9% (inactive) and 48.2% (inactive)
3,O=C(Nc1ccccc1)Oc1c(Cl)c(Cl)c(Cl)c(Cl)c1Cl,102% (inactive) and 90.5% (inactive)
4,Cn1c2ccccc2c2nnc(N/N=C/c3ccccn3)nc21,-11.1% (active)
5,S=C(NCCNC(=S)[S][Sn]([c]1ccccc1)([c]1ccccc1)[c]1ccccc1)[S][Sn]([c]1ccccc1)([c]1ccccc1)[c]1ccccc1,-100% (active)
6,C1=C(c2ccccc2)C(c2ccc(OCCN3CCCCC3)cc2)Oc2ccccc21 (stereo not given),74% (inactive)
7,NC(=S)N/N=C/c1ccc(Cl)s1,109% (inactive)
8,COc1cc(/C=C/C(C)=O)ccc1O,94% (inactive) and 112% (inactive)
9,Cc1ccc2nc(C[n+]3ccc4ccccc4c3)ccc2c1,70% (inactive)
10,CC(=O)ON=C1C=CC(=C(C#N)c2ccccc2)C=C1,55.7% (inactive)
11,Cc1ccc2nc(-[n+]3cc4ccccc4cc3C)ccc2c1,38.3% (inactive)
12,Nc1nc(N)c2c(ccc3c2ccn3Cc2cccc([N+](=O)[O-])c2)n1,-100% (active)
13,COc1ccc(N=N/N=c2\sc3cc(OC)ccc3n2C)cc1,86.3% (inactive)
14,Cn1c2c(c3ccccc31)CCN1C[C@@H]3CCCC[C@H]3C[C@@H]21,9.15% (active)
15,O=C1C2=C(Nc3cc([N+](=O)[O-])ccc3N2)OC1c1c2ccccc2cc2ccccc12 (stereo not given),104% (inactive)
16,OC(CNc1ccnc2cc(Cl)ccc12)CNc1ccnc2cc(Cl)ccc12,113% (inactive)
17,CCOC(=O)c1c(C)[nH]c(CO)c1C,102% (inactive)
18,O=C(CC1(O)C(=O)Nc2c(Cl)ccc(Cl)c21)c1ccc(Cl)cc1Cl (stereo not given),84.9% (inactive)

# Same assay, conditions: 100 µM
row,Structure (SMILES),growth
1,O=C(Nc1c(Cl)cccc1Cl)Oc1cccc2cccnc12,18% (inactive)
2,O=C(O)c1c(Cl)c(Cl)c(Cl)c(Cl)c1-c1c2cc(I)c(=O)c(I)c-2oc2c(I)c(O)c(I)cc12,-73.9% (active)
